From the supplement of paper PMC6555819

Columns and labels:
Assay in all cases: PBM binding z-score (relative to random genomic background probes); higher = stronger binding; sequences stand for … in GC…GCGATTGACAGCGTAGAATGAAGG
[1] = tested on: RARb homodimer (NR concentration 270 nM)
Summary of the method: (§1)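 Binding buffer was PBS pH 7.4 with 2% milk, 0.02% Triton X-100, 1 mM DTT, 0.2 mg/mL BSA and 0.4 mg/ml salmon testes DNA. In it, ligand-free nuclear receptor dimers were incubated 1 h on custom Agilent 4×180K protein-binding microarrays carrying double-stranded probes. Antibodies against each partner (one per run) detected binding, and z-scores were calculated against random background probes after regression normalization of scanned fluorescence.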

[2] = tested on: RARg:RXRa (NR concentration 270 nM, RXRa partner concentration 90 nM)
Summary of the method: as §1

[3] = tested on: RARg homodimer (NR concentration 270 nM)
Summary of the method: as §1

[4] = tested on: RXRa DBDmut IVT, anti-RXR (DBD mutation: RXRa K156A/R161A, NR concentration 90 nM)
Summary of the method: as §1

[5] = tested on: RXRa homodimer (NR concentration 180 nM)
Summary of the method: as §1

[6] = tested on: THRa:RXRa (NR concentration 90 nM, RXRa partner concentration 90 nM)
Summary of the method: as §1

[7] = tested on: THRa homodimer (NR concentration 90 nM)
Summary of the method: as §1

[8] = tested on: VDR homodimer (NR concentration 270 nM)
Summary of the method: as §1

Sequence	PBM binding z-score [1]	PBM binding z-score [2]	PBM binding z-score [3]	PBM binding z-score [4]	PBM binding z-score [5]	PBM binding z-score [6]	PBM binding z-score [7]	PBM binding z-score [8]
CCTACTGGGGCATCAGGTCATTGATATCAACGTT	2.89	2.6	2.39	0.331	1.87	3.19	2.71	2.06
CGTCAAAGTTCCAGGTAACGTAACAGAAAGCAGC	-0.0356	0.18	0.454	0.141	0.0249	0.992	0.691	0.0156
CCTAGCAGGACAATCTGGGTCACTCAAGGCTTGA	2.13	1.2	1.42	0.379	1.09	3.07	0.761	0.0931
CGAACTAGGTCATCCAGGACAGTGGATACATTGA	3.05	4.08	4.8	2.01	2.9	3.74	1.96	2.06
CAGCCTAGGCCAGGGCCAGTATAGGAGGAACGTT	-0.366	-0.536	0.11	-1.57	-0.601	-0.884	-0.601	-0.322
TTACCAAGGTGAAAGGGCGTTGATGCACGCCTTG	1.2	1.59	0.688	-0.264	2.14	1.99	0.369	0.227
GCTATTAGTTGAAAGGGCAGCCGAATGATTCTCG	1.51	0.552	0.863	0.695	0.636	-0.12	-0.775	-0.507
CCTAGCAGGCCGGGGTCACTCAAGCATTTCGCTT	3.68	4.98	3.6	1.99	6.81	3.89	2.05	3.75
CAAACTAGGTCAAGAGGTCAAAATCCGCTTCCCG	5.66	7.74	7.02	2.42	7.25	4.55	2.33	3.18
ACTAGCAGGCCAAGTTCGGGTCACTCAAACAAAG	2.96	3.14	2.14	0.623	1.81	3.55	2.61	2.1
TCTAGTTGGTCACGGATGTCACACACGACGGGTA	1.57	1.43	1.91	0.683	1.15	0.409	0.417	0.656
TAGCCTAGGTCATGGGACAGTATACCACGCGAAC	3.25	4.44	4.59	0.981	3.62	3.35	1.62	0.784
TTACCAAGGTGAAAGGTCGTTAATGCACGCCTTG	2.23	3.93	2.08	0.25	5.05	3.23	0.834	0.976
ATCTCTAGGTAACAAATTCAGTGAAAGAGAGGAC	0.688	0.707	0.762	-0.0663	0.508	1.02	0.762	0.435
CGTCCAAGCTCAAGGTCAGTGAAAGAGACTCGAA	3.16	2.55	3.24	0.755	1.81	2.87	1.83	1.18
TAGCCTACGTCATTCAGGGGCCAGTATAGAAAGC	0.534	0.54	0.097	-0.122	0.286	0.215	-0.39	-0.343
TCTTGTAGATCAATAGAGGTTCAGAAAGTGCGCT	0.168	0.234	0.116	0.728	0.478	0.501	-0.823	1.37
ATCCCTAGGTAACAAGTTCAGTGAAAGAGAGGAC	1.94	1.09	1.15	0.955	0.712	1.65	1.17	2.48
CCTAATGGGCCAAAGGTCATTGATTCCAATGCTC	4.39	5.84	5.06	1.72	7.11	3.26	0.623	1.9

Sequence	PBM binding z-score [1]	PBM binding z-score [2]	PBM binding z-score [3]	PBM binding z-score [4]	PBM binding z-score [5]	PBM binding z-score [6]	PBM binding z-score [7]	PBM binding z-score [8]
TCTCGGGGGACACGAAAGGTCAGAGCTCGACATC	4.59	6.13	6.61	2.14	4.9	4.19	2.07	1.57
TCATATAGGTAAATGCTAGGTGAAAGCCCGATCT	0.272	0.503	0.325	1.5	0.914	1.29	0.116	-0.161
GCGACTGGGGCATCAGCAGGTTACCTTAACTTAA	0.872	0.268	0.175	0.145	0.259	1.8	2.05	-0.071
AGAACGAGGGAACGCTGAGTTGATAGCAGAGTAG	-0.725	-0.0293	0.175	-0.477	-0.0289	-0.362	-1.15	0.248
ATAATGAGGTTATACGTAGATCAGGGAAGAAAGT	1.21	2.19	1.72	2.1	2.56	2.46	0.968	1.16
ACTAGTTGGTCAGCTGAGGTGACACACAATTCGG	1.74	1.34	1.29	-0.108	0.902	4.41	2.03	0.149
ACTCGGAGGACAAAGGTCAGCGCTACGCCAGTGA	4.95	6.38	5.4	1.36	5.69	3.54	0.928	1.34
ACTATTAGTTGAGGCGAGGGCAACCGATAGGTTG	1.3	0.575	0.748	0.263	0.386	2.43	0.721	0.813
TTACCAAGGTGAGCTGCGGTCGTTGATCCAACTC	0.677	0.0521	0.0746	-0.731	0.198	2.28	0.255	-0.523
TAACCTAGGTCATTCAGGGGCCAGTATAGAAAGC	3.95	6.73	5.25	2.62	3.87	3.83	1.26	2.58
TCTTGTAGATCAAAGGTTAGGAAAGCCGAAGCCT	0.876	0.902	0.458	0.579	2.08	0.654	-0.709	-0.493
TCTCGGAGGACACGACAGGTCAGAGCTCGACATC	2.87	2.35	3.16	0.685	1.41	2.96	1.04	0.677
TAGCCTAGGTCATCGGCCAGTATACCACGCGAAC	2.9	4.27	4.72	1.02	3.08	2.76	1.11	0.802
GCTGCTAGGGCAGGTTGGTCAGCTAACGGGTACG	0.705	-0.148	0.544	-0.241	-0.467	-0.443	-0.665	-0.232
ATATGTCGGTTATCGGGTCATTCAGTTTGCGCAT	2.64	2.72	2.04	1.42	2.51	3.14	2.54	3.21
TCATTTAGGTAAACAGGTGAAAGTCCGTAAGTTA	1.09	0.646	0.406	1.59	0.903	1.52	1.13	0.754
CACACAGGGTCAGCTAGGCCAGAGTAGGGACGGC	3.23	4.52	4.78	1.76	4.03	3.04	0.987	2
CAAACTAGGTCACAGAGGTCAAAGTCCGTGCGTA	5.8	7.58	7.69	3.5	8.16	4.79	3.15	7.24
